Laboratory results reported in PubChem BioAssay (Tox21).
Results filed as inconclusive are left out. Where a call stands in place of a potency, no number is given. Calls of active or inactive are those of the source. Calls follow the shape of the full dose curve.

What follows are compounds tested against Acetylcholinesterase (Homo sapiens) (UniProt P22303) (assay: Acetylcholinesterase (AChE) small molecule antagonists: fluorescence cell-based qHTS assay (AID 1347398; also: nearly all actives have a fitted effect of over 50% in size)). Details: SH-SY5Y cells; Potency: AChE activity; outcome: AChE activity; series mostly up to 115 µM.
Chain of Acetylcholinesterase (Homo sapiens) (P22303 whole entry, looked up): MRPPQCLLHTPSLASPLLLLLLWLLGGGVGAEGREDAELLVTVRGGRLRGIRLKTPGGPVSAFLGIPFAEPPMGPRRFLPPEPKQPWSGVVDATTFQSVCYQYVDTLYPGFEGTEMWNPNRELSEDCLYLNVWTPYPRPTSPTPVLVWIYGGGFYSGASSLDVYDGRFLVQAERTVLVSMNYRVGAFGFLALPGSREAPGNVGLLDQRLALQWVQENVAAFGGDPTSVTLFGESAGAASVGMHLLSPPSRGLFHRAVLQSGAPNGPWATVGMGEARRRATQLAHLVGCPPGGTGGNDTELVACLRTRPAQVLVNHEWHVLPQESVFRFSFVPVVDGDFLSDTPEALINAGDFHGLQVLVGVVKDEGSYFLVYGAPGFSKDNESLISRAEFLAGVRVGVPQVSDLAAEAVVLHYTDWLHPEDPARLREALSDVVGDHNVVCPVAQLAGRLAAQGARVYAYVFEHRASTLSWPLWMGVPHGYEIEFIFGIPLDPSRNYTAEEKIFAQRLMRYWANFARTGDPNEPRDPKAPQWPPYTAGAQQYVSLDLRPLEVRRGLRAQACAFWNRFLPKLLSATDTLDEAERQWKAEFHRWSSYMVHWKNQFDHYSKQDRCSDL
Summary of the method: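 Fluorimetric cell-based assay: intact SH-SY5Y cells, 30 min compound preincubation at 37 C, acetylthiocholine substrate with thiol probe Thiolite Green, 40 min RT development, fluorescence 490/520 nm.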

Structure (SMILES)	Potency
CC[C@H](c1ccc(O)cc1)[C@@H](CC)c1ccc(O)cc1	inactive
COc1cc(C(=S)N2CCOCC2)cc(OC)c1OC	inactive
C/C(CC(C)C)=N\O	inactive
CC(C)N=C(N)/N=C(\N)Nc1ccc(Cl)cc1	inactive
C/C(=C1\CCOC(=O)S1)N(C=O)Cc1cnc(C)nc1N	inactive
Cc1c(O)cccc1O	inactive
O=C1c2ccccc2C(=O)c2cc(S(=O)(=O)O)ccc21	inactive
O=C(O)P(=O)(O)O	inactive
CC(C)[C@H]1CC[C@@H](C)CC1=O	inactive
O=CNNC=O	inactive
c1ccc(CCc2ccccc2)cc1	inactive
OCCCCC(O)CO (stereo not given)	inactive
CCCC(C)C(=O)O (stereo not given)	inactive
CC(=O)Nc1ccc(C)c(Cl)c1	inactive
CCCCCCCCCCCCOCCOCCOCCOCCOCCOCCOCCOCCOCCO	inactive
CN1C(=O)CC(c2ccccc2)C1=O (stereo not given)	inactive
Cc1cccc(C)c1NC(=O)CN1CCN(CCCC(c2ccc(F)cc2)c2ccc(F)cc2)CC1	inactive
Cc1cc(C(C)(C)C)c(O)c(C(C)(C)C)c1	inactive
CCCCCCCCCCCCS	inactive
COC(=O)CC(=O)OC	inactive

Structure (SMILES)	Potency
CC(C=O)Cc1ccc(C(C)C)cc1 (stereo not given)	inactive
Cn1cnc2c(=O)[nH]c(N)nc21	inactive
O=C(Cl)c1ccc(C(=O)Cl)cc1	inactive
CC#C[C@]1(O)CC[C@H]2[C@@H]3CCC4=CC(=O)CCC4=C3[C@@H](c3ccc(N(C)C)cc3)C[C@@]21C	inactive
F[B-](F)(F)F	inactive
Cc1c[nH]c2ccccc12	inactive
CC(=O)OCCN(CCOC(C)=O)c1ccc(N=Nc2ccc([N+](=O)[O-])cc2C#N)cc1	inactive
Cc1cnccn1	inactive
c1ccc(Oc2ccccc2)cc1	inactive
CC1=C(O)C(=O)OC1C (stereo not given)	inactive
CCCCCCCCCCCCC	inactive
C=C(C)C(=O)O[C@H]1C[C@@H]2CC[C@@]1(C)C2(C)C	inactive
CCN1CN(CC)CN(CC)C1	inactive
CC(=O)OC/C=C(C)/C=C/C=C(C)/C=C/C1=C(C)CCCC1(C)C	inactive
CCCCS	inactive
CC1(N)CCC(C(C)(C)N)CC1 (stereo not given)	inactive
Cc1ccccc1OCC1CO1 (stereo not given)	inactive
Cc1cc(SC2=C(O)C[C@@](CCc3ccc(N)cc3)(C(C)C)OC2=O)c(C(C)(C)C)cc1CO	inactive
CCCCCCCCCCCCCCCC(=O)O	inactive
COC(=O)N/N=C/c1c[n+]([O-])c2ccccc2[n+]1[O-]	inactive
